Source: PubChem BioAssay AID720504 (National Center for Advancing Translational Sciences (NCATS), 2013)
Hit rate of the full screen: of about 360,000 compounds, about 10,000 (2.8%) were called active. Another 4% or so got no clear call; they are omitted. Calls come from the whole dose curve; as a rule, active = well fitted inhibition curve with a large enough effect; inconclusive = small, poorly fitted or top-dose-only effect; inactive = flat fitted curve, though single readings scatter. Many of the other results were omitted from the sample, so actives are more common in it than they were.
% is set by controls: 0 for no effect and ±100 for the full control effect; potency is the fitted concentration of half-maximal effect.
Note: nearly all actives have a fitted effect of over 65% in size.
Throughout, for max response, negative = inhibition: series mostly up to about 57 µM.

Each compound was assayed against Serine/threonine-protein kinase PLK1 (Homo sapiens) (UniProt P53350) (assay: qHTS for Inhibitors of PLK1-PDB (polo-like kinase 1 - polo-box domain): Primary Screen). Settings: Plk1 PBD binding of FITC phosphopeptide, fluorescence polarization.
Serine/threonine-protein kinase PLK1 (Homo sapiens), sequence (P53350 whole entry, looked up, the tested form may be a part): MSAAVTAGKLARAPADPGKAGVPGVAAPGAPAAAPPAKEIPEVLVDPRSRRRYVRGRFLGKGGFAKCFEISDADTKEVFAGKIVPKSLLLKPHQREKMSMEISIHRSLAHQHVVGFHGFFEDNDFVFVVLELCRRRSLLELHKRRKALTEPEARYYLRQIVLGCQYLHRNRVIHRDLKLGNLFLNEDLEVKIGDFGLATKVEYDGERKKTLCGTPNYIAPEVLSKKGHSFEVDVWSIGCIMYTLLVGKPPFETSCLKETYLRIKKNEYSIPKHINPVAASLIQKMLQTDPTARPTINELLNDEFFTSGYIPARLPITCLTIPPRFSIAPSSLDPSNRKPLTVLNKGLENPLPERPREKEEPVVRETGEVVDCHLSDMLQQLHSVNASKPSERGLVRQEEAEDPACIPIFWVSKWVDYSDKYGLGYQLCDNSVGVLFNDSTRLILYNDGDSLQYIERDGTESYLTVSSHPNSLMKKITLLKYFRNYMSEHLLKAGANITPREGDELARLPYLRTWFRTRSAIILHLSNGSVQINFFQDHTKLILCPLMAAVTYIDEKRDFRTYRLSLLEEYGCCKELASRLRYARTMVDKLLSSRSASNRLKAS
COC(=O)c1ccc2c(c1)S(=O)(=O)NC2C (configuration not stated) was tested, and the max response, negative = inhibition was -7.33% (inactive). In the case of CCCCN(C=O)c1c(CC)nc2c(OCCC3CCCCC3)cccn12, the max response, negative = inhibition is reported as -1.3% (inactive). In the case of CCOc1ccccc1N1CCN(C(=S)Nc2ccc(S(N)(=O)=O)cc2)CC1, the max response, negative = inhibition is reported as -0.318% (inactive). In the case of CC(C)(C)CC(=O)Nc1nc(C(N)Cc2ccc(C(F)(F)F)cc2)cs1 (configuration not stated), the max response, negative = inhibition is reported as -8.43% (inactive). With CCOC(=O)c1c(Cc2ccc(Cl)cc2)c[nH]c1C the max response, negative = inhibition was -3.47% (inactive). In the case of Cc1cc(C)n2c(NCc3ccccc3)c(CC(C)C)nc2n1, the max response, negative = inhibition is reported as 4.6% (inactive). For COc1ccc([C@H]2N[C@]3(CCCN(CC4CCCCC4)C3=O)[C@H]3C(=O)N(C)C(=O)[C@@H]23)cc1, the max response, negative = inhibition was -7.68% (inactive). With COc1ccc(OC)c(C(=O)NC2CCCc3c2cnn3-c2cc(C)cc(C)c2)c1 (configuration not stated) the max response, negative = inhibition was -4.63% (inactive). In the case of CCCc1c(-c2ccccc2F)ncn1Cc1ccccc1OC, the max response, negative = inhibition is reported as -1.08% (inactive). In the case of CCNC(=O)C1CCCN(C(=O)c2ccc(OC)cc2OC)CC1 (configuration not stated), the max response, negative = inhibition is reported as -11.4% (inactive). With Cc1sc(NC(=O)C2C3CCC(O3)C2C(=O)O)c(C(=O)OC(C)C)c1-c1ccc(Cl)cc1 (configuration not stated) the Potency was 7.52 µM (active). With CCn1c(SCC(=O)N2CCCC2=O)nc2ccccc21 the max response, negative = inhibition was -10% (inactive). In the case of O=C(CC[C@H]1O[C@@H](n2ccc(=O)[nH]c2=O)[C@H](O)[C@@H]1O)N[C@H](Cc1ccccc1)C(=O)NCc1ccco1, the max response, negative = inhibition is reported as -11.9% (inactive). With C[C@H](CO)N1C[C@H](C)[C@@H](CN(C)C(=O)Nc2ccc3c(c2)OCO3)Oc2c(cccc2N(C)C)C1=O the max response, negative = inhibition was -11.3% (inactive). In the case of COc1ccc(OC)c(NC(=O)c2cc(-c3cc(F)ccc3OCC3CCCO3)n[nH]2)c1 (configuration not stated), the max response, negative = inhibition is reported as 1.76% (inactive). In the case of CCOC(=O)Nc1sc(C(=O)N(C)C)c(C)c1C(=O)OCC, the max response, negative = inhibition is reported as -6.39% (inactive). For Cc1c(C(=O)NCc2ccc(C#N)cc2)sc(=O)n1Cc1ccc(C(=O)N(C)C)cc1, the max response, negative = inhibition was -10.6% (inactive). In the case of COC(=O)c1ccc(N2CCOCC2)c(NC(=O)c2ccc3c(c2)OCCO3)c1, the max response, negative = inhibition is reported as 0.435% (inactive). In the case of CC(=O)Nc1cncc(-c2ccccc2CO)n1, the max response, negative = inhibition is reported as 3.65% (inactive). Nc1ncnc2c1ncn2[C@@H]1O[C@H](C(=O)NS(=O)(=O)c2c(Cl)nc3sccn23)[C@@H](O)[C@H]1O was tested, and the max response, negative = inhibition was -12.2% (inactive). In the case of O=C1Nc2cc(C(=O)N3CCN(c4ccc(F)cc4)CC3)ccc2NC1CSCc1cccc(F)c1 (configuration not stated), the Potency is reported as 29.9 µM (active). CCOC(=O)C(=O)Nc1nc(-c2ccccc2)c(CC)s1 was tested, and the max response, negative = inhibition was -16.3% (inactive). For CCCC(NS(=O)(=O)c1ccc(OC)cc1)C(=O)O (configuration not stated), the max response, negative = inhibition was -2.19% (inactive). With CC1(C(=O)Nc2cccc3c2CCCC3)CCN1C(=O)CCc1ccc(Cl)cc1Cl (configuration not stated) the max response, negative = inhibition was 0.165% (inactive). CCCCN1CC(N2CCN(Cc3cccc(C)c3)CC2)CS1(=O)=O (configuration not stated) was tested, and the max response, negative = inhibition was -2.99% (inactive). O=C(N/N=C/c1cc2c(cc1Br)OCO2)C1COc2ccccc2O1 (configuration not stated) was tested, and the max response, negative = inhibition was 6.15% (inactive). In the case of COc1cccc(-n2c(=S)sc3c(=O)n(-c4ccccc4C)c(SCC(=O)O)nc32)c1, the max response, negative = inhibition is reported as -8.81% (inactive). In the case of CC(CNC(=O)c1ccc(Br)o1)NC(=O)c1ccc(Br)o1 (configuration not stated), the Potency is reported as 2.99 µM (active). In the case of O=C(c1ccc(F)cc1)n1c(=S)nc2ccccn21, the Potency is reported as 26.7 µM (active). For COc1cc(C(=O)OCCCN2CCOCC2)cc(OC)c1OC, the max response, negative = inhibition was 0.976% (inactive). With COc1cccc(-c2nc(CS(=O)(=O)CC(=O)NCCc3ccc(OC)c(OC)c3)c(C)o2)c1 the Potency was 18.9 µM (active). CC(=O)c1c(C)c[nH]c1C was tested, and the Potency was 3.36 µM (active). With Cc1ccnc(SC2CC(=O)N(c3ccccc3)C2=O)n1 (configuration not stated) the max response, negative = inhibition was -15.5% (inactive). COc1ccc(C(C#N)=C2C=CC(=NO)c3ccccc32)cc1 was tested, and the max response, negative = inhibition was -0.254% (inactive). For CC(=O)Nc1ccc(NC(=O)CSc2nnc(C3CC3)n2-c2ccccc2)cc1, the max response, negative = inhibition was 7.6% (inactive). C=CCOc1ccc(/C=N/NC(=O)C(C)Sc2ccccn2)cc1OCC (configuration not stated) was tested, and the max response, negative = inhibition was -12.5% (inactive). In the case of CCOc1ccc(C2/C(=C(/O)c3ccc4c(c3)CC(C)O4)C(=O)C(=O)N2CCCn2ccnc2)cc1 (configuration not stated), the max response, negative = inhibition is reported as -16.9% (inactive). In the case of CSc1nc(N(C)NC(=O)c2cccc(C)c2)c2ccccc2n1, the max response, negative = inhibition is reported as -6.24% (inactive). For COc1c(O)ccc2c1CN1CCc3cc4c(cc3C1C2)OCO4 (configuration not stated), the Potency was 23.8 µM (active). In the case of CC(=O)Nc1ccc(C=Cc2ccc([N+](=O)[O-])cc2)cc1, the max response, negative = inhibition is reported as -17.4% (inactive). In the case of CC(C)(C)C1CCC(=O)N2CCC[C@]2(c2ccccc2)C1 (some centres not stated), the max response, negative = inhibition is reported as -8.62% (inactive). In the case of O=C(CSc1nc2ccccc2c(=O)[nH]1)Nc1nc(-c2ccc(Br)cc2)cs1, the max response, negative = inhibition is reported as -29% (inactive). For CSc1ccccc1NC(=O)CN(C)CC(=O)Nc1ccc(Cl)cc1[N+](=O)[O-], the max response, negative = inhibition was -4.66% (inactive). Cc1ccc(NC(=O)[C@H](Cc2ccccc2)NC(=O)CC[C@H]2O[C@@H](n3ccc(=O)[nH]c3=O)[C@H](O)[C@@H]2O)cc1C was tested, and the max response, negative = inhibition was -5.11% (inactive). For CCc1nc2c(OCC(N)=O)cccn2c1N(C)C(=O)c1ccc(OC)cc1, the max response, negative = inhibition was -13.5% (inactive). In the case of CC1(Oc2cccc(F)c2)CCN(Cc2ccccc2OC(F)F)C1 (configuration not stated), the max response, negative = inhibition is reported as -10.6% (inactive). In the case of COCCNc1nc(Nc2ccccc2Cl)c2sc(-c3ccccc3)cc2n1, the max response, negative = inhibition is reported as -12.6% (inactive). For CC(=O)Nc1ccc(S(=O)(=O)Oc2ccc(Br)cc2C(=S)N2CCOCC2)cc1, the max response, negative = inhibition was -17.8% (inactive). Cc1sc2ncn(CC(=O)NCCCC(=O)NCc3ccc(F)cc3)c(=O)c2c1C was tested, and the max response, negative = inhibition was -9.91% (inactive). In the case of Clc1ccc(-c2cccc3nccn23)cc1, the max response, negative = inhibition is reported as -1.38% (inactive). In the case of CN1CCN(c2nc3c(c(=O)[nH]c(=O)n3C)n2Cc2cccc3ccccc23)CC1, the max response, negative = inhibition is reported as -17.6% (inactive). In the case of COc1cc(C(=O)N2CCN(C3CCC(C)CC3)CC2)cc(OC)c1OC (configuration not stated), the max response, negative = inhibition is reported as -10% (inactive). With CCc1ccccc1NC(=O)CSc1nnc([C@@H](NC(=O)OC(C)(C)C)C(C)CC)o1 (some centres not stated) the max response, negative = inhibition was -15.7% (inactive). For COc1ccc(CNC(=O)C(C)NCc2ccccc2Cl)cc1 (configuration not stated), the max response, negative = inhibition was 5.25% (inactive). COc1cccc(-c2ccc3c(c2)N(Cc2ccccc2OC)C(=O)C(C)S3)c1 (configuration not stated) was tested, and the max response, negative = inhibition was 0.113% (inactive). With CC1(C(=O)Nc2cccc3cccnc23)CCN1C(=O)CCC1CCCC1 (configuration not stated) the max response, negative = inhibition was 0.774% (inactive). For CC(=O)N1Cc2cc(C(=O)NCc3cccc(F)c3)nc(-c3cccc(C4=CCCC4)c3)c2[C@H]1CCO, the max response, negative = inhibition was -3.4% (inactive). With CCn1c(SCC(=O)Nc2nc(C)cs2)nnc1C(C)NC(=O)c1ccccc1 (configuration not stated) the Potency was 29.9 µM (active). O=c1ccc2c(-c3ccccc3S(=O)(=O)O)c3ccc(O)c(O)c3oc-2c1O was tested, and the Potency was 7.52 µM (active). CCCCn1nnnc1C1(C)CCC(=O)N1Cc1ccc(OC)c(OC)c1 (configuration not stated) was tested, and the max response, negative = inhibition was -1.18% (inactive). With COC(=O)[C@]12CCCCC=C1N(Cc1ccc3c(c1)OCO3)C(=O)[C@H](CC(=O)N1CCOCC1)C2 the max response, negative = inhibition was -9.01% (inactive). For CC(=O)OC[C@@H]1CN(Cc2ccccc2)C[C@H](n2cnc3c(NCc4ccco4)ncnc32)O1, the max response, negative = inhibition was 1.29% (inactive). With Cc1ccc(C)c(NC(=S)NNC(=S)Nc2ccc(C(C)C)cc2)c1 the Potency was 18.9 µM (active). C[C@@H](NC(=O)OC(C)(C)C)c1nnc(S(=O)(=O)Cc2ccccc2)o1 was tested, and the Potency was 13.4 µM (active). COc1cccc(CN(C)C(=O)CC[C@H]2O[C@@H](n3cnc4c(NC(=O)c5ccccc5)ncnc43)[C@H](O)[C@@H]2O)c1 was tested, and the max response, negative = inhibition was -1.63% (inactive). With O=C(CCC1CCCN(C(=O)c2ccc(F)c(F)c2)C1)N1CCN(c2ccccn2)CC1 (configuration not stated) the max response, negative = inhibition was -12.1% (inactive). O=S1(=O)CC(N2CCN(Cc3ccccc3F)CC2)CN1Cc1cn(Cc2ccccc2)nn1 (configuration not stated) was tested, and the max response, negative = inhibition was 0.233% (inactive). In the case of CCOC(=O)C1=CC[C@@H](c2ccccc2)N(S(=O)(=O)c2ccc(C)cc2)[C@H]1c1cccc(OC)c1, the max response, negative = inhibition is reported as -10.4% (inactive). For COc1ccc(S(=O)(=O)N[C@@H]2C=C[C@@H](CC(=O)N3CCc4ccccc4C3)O[C@@H]2CO)cc1, the max response, negative = inhibition was -0.456% (inactive). In the case of CC1(C(=O)NS(=O)(=O)c2ccccc2)CCN1C(=O)Cc1ccc(-c2ccccc2)cc1 (configuration not stated), the max response, negative = inhibition is reported as -4.54% (inactive). In the case of CCSc1nc(O)c(C(c2cccc(OC)c2)c2c(O)nc(SCC)[nH]c2=O)c(=O)[nH]1, the max response, negative = inhibition is reported as -21.7% (inactive). For COc1ccc(CNC(=O)CN2C(=O)c3ccccc3S2(=O)=O)cc1, the Potency was 26.7 µM (active). In the case of CN(C(=O)COC(=O)c1cc(-c2ccco2)nc2ccccc12)C1CCS(=O)(=O)C1 (configuration not stated), the Potency is reported as 18.9 µM (active). For CCCCCC(=O)N1C[C@H](O)[C@@H](n2cc(COC(=O)c3ccccc3)nn2)C[C@@H]1c1ccc(C)cc1, the max response, negative = inhibition was -4.42% (inactive). In the case of Cc1ccc(NC(=O)Nc2ccccc2)c(Br)c1, the max response, negative = inhibition is reported as -8.61% (inactive). In the case of CCCCCn1c(SCCC(C)C)nc2c1c(=O)[nH]c(=O)n2C, the Potency is reported as 23.8 µM (active). For COc1cc(C2/C(=C(\O)c3ccc4c(c3)CC(C)O4)C(=O)C(=O)N2c2nnc(C)s2)cc(OC)c1OC (configuration not stated), the Potency was 23.8 µM (active). With COc1cc(Cn2c3ccc(NC(=O)CC(C)c4ccccc4)cc3c(=O)n2C)ccc1F (configuration not stated) the max response, negative = inhibition was -6.73% (inactive). With COc1ccc(-c2ccc(CN3C(CC(C)C)C(=O)N(Cc4cn(CC5CCCCC5)nn4)CCS3(=O)=O)cc2)cc1 (configuration not stated) the max response, negative = inhibition was -10.4% (inactive). With O=C(CC(CC(=O)c1ccccc1)c1ccco1)c1ccccc1 the max response, negative = inhibition was 13.6% (inactive). With S=C(NN=Cc1ccccn1)Nc1ccccn1 the max response, negative = inhibition was -6.29% (inactive). With CCCCN(C=O)c1c(CC)nc2c(OCc3ccccc3C(=O)OC)cccn12 the max response, negative = inhibition was -4.2% (inactive). With Cc1ccccc1NC(=O)CSC(=O)c1ccccc1 the Potency was 10.6 µM (active). For Nc1cccc(OCCCCCOc2cccc(N)c2)c1, the max response, negative = inhibition was 1.62% (inactive). With COc1ccc(NS(=O)(=O)c2ccc(Oc3c(C#N)cccc3C#N)cc2)cc1 the max response, negative = inhibition was -0.548% (inactive). For O=C(CN1CCOCC1)Nc1cccc([N+](=O)[O-])c1, the max response, negative = inhibition was -23.6% (inactive). CC(=O)NC(c1cccc(F)c1)c1nc(-c2cccc(F)c2)cs1 (configuration not stated) was tested, and the max response, negative = inhibition was -0.575% (inactive).
